Results filed as inconclusive are left out. Active and inactive are the calls of the source. Rule for the calls: active = hit-call score of the fitted dose curve at least 0.9, where 1 is the maximum; inconclusive = response in the unintended direction; inactive = score below 0.9.
Assays:
[1] = TOX21_p53_BLA_p2_viability: Viability Assessment in the Tox21 HCT-116 p53 Agonism Beta-lactamase Assay, Phase 2 (AID 2283591);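 note: actives lower the ATP signal meaning cytotoxicity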
In short: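 Cytotoxicity readout: CellTiter-Glo ATP luminescence, 30 min at room temperature, after the beta-lactamase read. Cells were HCT116 exposed 16 h at 37C to compounds pin-transferred at 217-fold dilution from DMSO stocks.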

[2] = molecular target: Cellular tumor antigen p53 (Homo sapiens) (UniProt P04637); experiment: TOX21_p53_BLA_p2_ratio: Tox21 HCT-116 p53 Agonism Beta-lactamase Assay, Ratio, Phase 2 (AID 2283592)
In short: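 Gain-of-signal p53 agonism was scored from the beta-lactamase FRET ratio (460/530 nm, 405 nm excitation) in HCT116 cells treated 16 h at 37C, 5% CO2, with DMSO serving as negative control and baseline.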

[3] = molecular target: Cellular tumor antigen p53 (Homo sapiens) (UniProt P04637); experiment: TOX21_p53_BLA_p3_ratio: Tox21 HCT-116 p53 Agonism Beta-lactamase Assay, Ratio, Phase 3 (AID 2283596)
In short: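 HCT116 p53-bla cells (4000/well) given compound in DMSO (217-fold dilution) after 5 h, incubated 16 h at 37C. CCF4-AM substrate 2 h at room temperature; 460/530 nm emission ratio, gain fitted against DMSO.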

[4] = TOX21_p53_BLA_p4_viability: Viability Assessment in the Tox21 HCT-116 p53 Agonism Beta-lactamase Assay, Phase 4 (AID 2283597);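 note: hits lower the luminescence signal meaning cytotoxicity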
In short: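 Following a 16 h exposure at 37C, the treated HCT116 wells were first read for the FRET ratio. They were then lysed with CellTiter-Glo, and ATP luminescence was recorded after 30 min at room temperature.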

[5] = molecular target: Cellular tumor antigen p53 (Homo sapiens) (UniProt P04637); experiment: TOX21_p53_BLA_p5_ratio: Tox21 HCT-116 p53 Agonism Beta-lactamase Assay, Ratio, Phase 5 (AID 2283599)
In short: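 Beta-lactamase reporter ratio (blue 460 nm over green 530 nm, 405 nm excitation) after 2 h CCF4-AM loading, in HCT-116 cells exposed 16 h at 37 C to compounds pinned at 217-fold dilution. Increases relative to DMSO baseline scored.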

[6] = TOX21_p53_BLA_p5_viability: Viability Assessment in the Tox21 HCT-116 p53 Agonism Beta-lactamase Assay, Phase 5 (AID 2283600)
In short: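 After the 460/530 nm beta-lactamase measurement, the wells received an ATP-detection luciferase reagent; signal was read 30 min later at RT. Compound treatment lasted 16 h on cells pre-incubated 5 h post-seeding.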

[7] = molecular target: Cellular tumor antigen p53 (Homo sapiens) (UniProt P04637); experiment: TOX21_p53_BLA_p4_ratio: Tox21 HCT-116 p53 Agonism Beta-lactamase Assay, Ratio, Phase 4 (AID 2283601)
In short: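 Signal is the blue/green (460nm/530nm) ratio of cleaved versus uncleaved CCF4-AM substrate, read after 2 h substrate loading. Cells were HCT116 carrying the p53-responsive beta-lactamase reporter, dosed 16 h at 37C, 5% CO2; CellTiter-Glo measured in parallel.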

PGR (gene 5241) [8] = molecular target: PGR (gene 5241) (UniProt P06401); experiment: TOX21_PR_BLA_Followup_Antagonist_ratio: Tox21 HEK293 Progesterone Receptor (PR) Antagonism Beta-lactamase Follow-Up Assay, Ratio (AID 2283934)
In short: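 PR-UAS-bla HEK293T cells, 3,000/well in 2% charcoal-stripped FBS, given compound plus 1nM R5020 agonist for 16 hr at 37C. Beta-lactamase FRET substrate 2 hours, ratio cleaved/uncleaved fluorescence; viability by CellTiter-Glo in same wells.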

[9] = TOX21_PR_BLA_Followup_Agonist_viability: Viability Assessment in the Tox21 HEK293 Progesterone Receptor (PR) Agonism Beta-lactamase Follow-Up Assay (AID 2283935);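 note: signal loss means lower viability so actives are cytotoxic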
In short: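 PR-UAS-bla HEK293T cells in 2% charcoal-stripped FBS medium, plated 6 hr before compound addition, exposed 16 hr at 37C. Viability read by CellTiter-Glo ATP luminescence after 30 min at room temperature, in the same wells as the beta-lactamase readout.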

PGR (gene 5241) [10] = molecular target: PGR (gene 5241) (UniProt P06401); experiment: TOX21_PR_LUC_Followup_Antagonist: Tox21 HEK293 Progesterone Receptor (PR) Antagonism Luciferase Follow-Up Assay (AID 2283938);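 note: curve fitted upward as signal gain over DMSO baseline despite antagonist label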
In short: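 Luminescence from ONE-Glo was measured 30 min after reagent addition, following 16 h exposure of HEK293-PR-A-luc cells (3,000/well, plated 5 h earlier) to DMSO-dissolved compounds at 37C; DMSO served as baseline.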

[11] = TOX21_PR_LUC_Followup_Antagonist_viability: Viability Assessment in the Tox21 HEK293 Progesterone Receptor (PR) Antagonism Luciferase Follow-Up Assay (AID 2283940)
In short: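 HEK293-PR-A-luc cells kept in charcoal-stripped FBS medium were plated 5 h before compound addition, then exposed 16 h at 37C; viability read as cellular ATP by luciferase luminescence, loss of signal indicating cytotoxicity.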

[12] = TOX21_PR_LUC_Followup_Agonist_viability: Viability Assessment in the Tox21 HEK293 Progesterone Receptor (PR) Agonism Luciferase Follow-Up Assay (AID 2283941);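 note: loss of signal means cytotoxicity so actives lower viability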
In short: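 HEK293-PR-A-luc cells, kept in 10% charcoal-stripped FBS medium, were treated with compounds for 16 h at 37C. Viability read as cellular ATP by luciferase-coupled luminescence; loss of signal indicates cytotoxicity.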

[13] = TOX21_PR_BLA_Followup_Antagonist_viability: Viability Assessment in the Tox21 HEK293 Progesterone Receptor (PR) Antagonism Beta-lactamase Follow-Up Assay (AID 2283936);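 note: hits lower the luminescence signal meaning cytotoxicity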
In short: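 PR-UAS-bla HEK293T cells (3,000/well, 2% charcoal-stripped FBS) given compound plus R5020 agonist, 16 h at 37C. CellTiter-Glo added after bla read, 30 min at room temperature; luminescence loss indicates cytotoxicity.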

Measured: AC50

Sequence of Cellular tumor antigen p53 (Homo sapiens) (P04637 whole entry, looked up): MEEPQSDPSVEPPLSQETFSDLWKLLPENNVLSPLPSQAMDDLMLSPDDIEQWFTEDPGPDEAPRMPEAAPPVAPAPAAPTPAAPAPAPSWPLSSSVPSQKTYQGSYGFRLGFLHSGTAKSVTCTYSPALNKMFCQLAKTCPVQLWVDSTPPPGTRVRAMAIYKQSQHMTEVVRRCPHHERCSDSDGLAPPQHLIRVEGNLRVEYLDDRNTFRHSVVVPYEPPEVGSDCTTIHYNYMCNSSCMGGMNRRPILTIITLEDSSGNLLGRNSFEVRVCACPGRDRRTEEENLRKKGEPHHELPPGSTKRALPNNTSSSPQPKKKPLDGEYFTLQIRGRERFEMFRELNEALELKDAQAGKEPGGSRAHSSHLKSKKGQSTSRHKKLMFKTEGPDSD
Sequence of PGR (gene 5241) (P06401 whole entry, looked up): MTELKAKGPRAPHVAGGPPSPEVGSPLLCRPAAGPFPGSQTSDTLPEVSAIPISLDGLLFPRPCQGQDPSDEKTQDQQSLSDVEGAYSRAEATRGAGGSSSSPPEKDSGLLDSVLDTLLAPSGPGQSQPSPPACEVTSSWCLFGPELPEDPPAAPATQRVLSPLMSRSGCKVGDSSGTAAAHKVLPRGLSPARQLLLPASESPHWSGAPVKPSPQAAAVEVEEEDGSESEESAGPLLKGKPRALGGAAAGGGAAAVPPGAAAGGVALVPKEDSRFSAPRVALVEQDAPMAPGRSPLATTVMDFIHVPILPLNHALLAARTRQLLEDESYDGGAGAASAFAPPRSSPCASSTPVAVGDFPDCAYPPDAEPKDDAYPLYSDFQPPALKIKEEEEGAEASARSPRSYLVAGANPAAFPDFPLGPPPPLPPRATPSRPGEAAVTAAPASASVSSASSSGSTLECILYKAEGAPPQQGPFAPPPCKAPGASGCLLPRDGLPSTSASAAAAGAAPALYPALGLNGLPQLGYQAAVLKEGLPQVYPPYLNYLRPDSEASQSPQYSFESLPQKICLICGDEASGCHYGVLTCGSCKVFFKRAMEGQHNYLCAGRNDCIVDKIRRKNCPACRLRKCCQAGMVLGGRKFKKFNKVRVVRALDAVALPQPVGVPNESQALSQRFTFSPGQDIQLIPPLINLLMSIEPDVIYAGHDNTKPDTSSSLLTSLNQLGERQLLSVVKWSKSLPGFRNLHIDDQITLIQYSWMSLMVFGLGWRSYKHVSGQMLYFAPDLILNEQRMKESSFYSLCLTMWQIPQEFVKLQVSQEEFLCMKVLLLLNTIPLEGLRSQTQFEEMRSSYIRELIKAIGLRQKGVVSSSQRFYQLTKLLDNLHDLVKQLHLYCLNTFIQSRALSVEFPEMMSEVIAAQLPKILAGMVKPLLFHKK

CC1(C)CCC(C)(C)c2cc(NC(=O)c3ccc(C(=O)O)cc3)ccc21
active: [1] 36.6 µM | [3] 39.1 µM | [4] 36.1 µM | [5] 44.2 µM | [6] 43.5 µM | [7] 44.7 µM
not listed: [13]
inactive: all other assays above

Cc1ccc2c(ccc3ccccc32)c1
inactive: [1] | [2] | [3] | [4] | [5] | [7]

CC(CN(C)C)C(C)(O)Cc1ccc(Cl)cc1 (stereo not given)
inactive: [1] | [2] | [3] | [4] | [5] | [6] | [7]

CCN[C@H]1CN(CCCOC)S(=O)(=O)c2sc(S(N)(=O)=O)cc21
inactive: [1] | [2] | [3] | [4] | [5] | [7]

CC(=O)Oc1ccc2c(c1)CC[C@@H]1[C@@H]2CC[C@]2(C)[C@@H](O)CC[C@@H]12
active: PGR (gene 5241) [8] 0.846 µM | PGR (gene 5241) [10] 0.449 µM
not listed: [11] | [12]
inactive: all other assays above

CN=C(NC#N)NCCSCc1csc(N=C(N)N)n1
inactive: [1] | [2] | [3] | [4] | [5] | [7]

Nc1cc(Cl)c([N+](=O)[O-])cc1O
inactive: [1] | [2] | [3] | [4] | [5] | [6] | [7]

Reference: PubChem BioAssay (EPA / NIEHS)
